# Bioassay records: PubChem BioAssay, several laboratories
# NOD2 RIPK2 PPI = NOD2-RIPK2 binding disruptors in cells, primary screen, fluorescence, CHO cells, BLA complementation; Receptor-interacting serine/threonine-protein kinase 2 (Homo sapiens), O43353; CCF4 ratio; inhibition, % at 4.98 µM; 360,000 tested, 0.38% active; in the data active = inhibition above about 21%
# TLR4-MyD88 BLA = inhibitors of TLR4-MyD88 association in cells, primary screen, cell-based, HeLa CL3-4, BLA complementation, FRET ratio; HeLa CL3-4 TLR4/MyD88 BLA complementation; 200,000 tested, 0.18% active; inhibition, % at 8.4 µM; in the data active = inhibition above about 25%
# ANO1 block = TMEM16A chloride channel inhibitors, primary screen, cell-based, HTS. HEK293 TMEM16A/YFP iodide influx fluorescence, ionomycin. AID 588511, 2011. normalized B-score (activity score, 25-100; higher = stronger inhibition) at 10 µM. 310,000 tested, 1.2% active. Anoctamin-1 (Mus musculus), Q8BHY3;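 active = ratio plate-corrected score three or more library SD toward inhibition, starting fluorescence score within five deviations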;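 also: score derived from kinetic fluorescence span divided by baseline fluorescence per well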
# TMEM16A act = TMEM16A chloride channel activators or potentiators, primary screen, cell-based, HTS. Anoctamin-1 (Mus musculus), Q8BHY3. HEK293 TMEM16A/YFP-H148Q/I152L, iodide quench fluorescence; active compounds read low. B-score at 10 µM. 340,000 tested, 0.3% active. AID 623877, 2012;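 active = fluorescence-ratio B-score plate-corrected deviation score at least 3 library SD below zero, with starting fluorescence score within 5 deviations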;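 also: channel opened by trigger with iodide after compound preincubation; score built on the fluorescence ratio of max minus min over baseline; more negative score means more quench and so TMEM16A activation or potentiation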
# TLR9-MyD88 inh = inhibitors of TLR9-MyD88 association in cells, primary screen, cell-based, CHO, BLA complementation, fluorescence; 340,000 tested, 0.21% active; AID 504734, 2011; Toll-like receptor 9 (Homo sapiens) + Myeloid differentiation primary response protein …; CCF4 FRET ratio; inhibition, % at 4.98 µM;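 active = inhibition above the mean over all tested compounds plus 3 SD, cut at about 21% in these data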
# HTR2A ag = mouse Htr2a agonists via beta-arrestin recruitment, primary screen, cell-based, luminescence; CHO-K1 mHTR2A beta-arrestin complementation; percent of 30 µM serotonin response; 360,000 tested, 0.66% active; activation, % at 7.6 µM;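 active = activation above a run cutoff, the mean activation of all tested compounds plus 3 SD, cut at about 14% in these data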
# Numbers stand for hits; – = inactive; · = no result given. In the library only some 2.4% were active in any assay of this set; here they are far more common.
SMILES,NOD2 RIPK2 PPI,TLR4-MyD88 BLA,ANO1 block,TMEM16A act,TLR9-MyD88 inh,HTR2A ag
Cc1cccc(OCc2n(CC(=O)OC3CC(C)CCC3C(C)C)c3ccccc3[n+]2C)c1 (configuration not stated),–,–,100,-6.2,–,–
O=C1C2CCCN2C(c2cccc(F)c2)N1c1cccc(Cl)c1 (configuration not stated),–,–,–,–,–,–
CCOC(=O)N1N=C(CC)CC1(O)C(F)(F)F (configuration not stated),–,–,–,-11.2,–,–
CCCN(CC(=O)Nc1ccccc1OC)C(=O)c1ccc(S(=O)(=O)NCc2ccco2)cc1,–,·,·,-45.5,–,–
CC(C)(CO)NCc1cccc(OCc2ccc(Cl)cc2)c1,–,–,–,–,–,–
N#Cc1nc(Cc2cccc3ccccc23)oc1N1CCOCC1,–,–,–,–,–,–
O=C(NNc1c([N+](=O)[O-])cc(C(F)(F)F)cc1[N+](=O)[O-])c1ccco1,–,·,100,–,–,–
O=C(NNC(=S)Nc1ccc(F)cc1)c1cccc([N+](=O)[O-])c1,–,·,–,–,–,–
COc1cccc(-c2nnn(CC(=O)Nc3ccc(C)cc3C)n2)c1OC,–,–,25,–,–,–
CC(C)C1O/C(=N/C(=O)Nc2ccc(Cl)c(Cl)c2)NC1=O (configuration not stated),–,–,100,–,–,–
CC(C)CCCCCCNC(=S)Nc1ccc(S(=O)(=O)N2CCOCC2)cc1,–,–,100,–,–,–
Cc1ccc([N+](=O)[O-])cc1N=Nc1c(-c2ccc([N+](=O)[O-])cc2)[nH]n(C(N)=S)c1=O,–,–,·,-5.44,–,–
NC(=O)c1ccc(NC(=O)CNc2cc(S(=O)(=O)N3CCOCC3)ccc2N2CCCC2)cc1,–,·,·,–,–,–
CCOC(=O)N1N=C(c2ccc(C)cc2)CC1(O)C(F)(F)F (configuration not stated),–,–,–,–,–,–
C#CCOCCOCCOCCNc1nc(N2CCN(C(=O)CCCCCCCCCCNC(=O)[C@H](CCCCN)n3cc(CCO)nn3)CC2)nc(N2CCN(C(=O)CCCCCCCCCCNC(=O)[C@H](CCCN=C(N)N)n3cc(C[C@@H](C)CC)nn3)CC2)n1,–,·,100,-22,22,–
O=C(Nc1cccc(S(=O)(=O)N2CCCC2)c1)c1ccco1,–,·,·,–,–,–
CC(C)(C)n1nnnc1C(c1ccccn1)N(Cc1ccccc1)Cc1ccc(Cl)cc1 (configuration not stated),–,–,–,-5.1,–,–
Cc1cccc(CSC(=N)N)c1,–,–,–,–,–,–
COc1cccc(C2=CC(c3ccc(C)cc3)n3ncnc3N2)c1 (configuration not stated),·,–,–,·,·,·
CC(C)CCNC(=S)Nc1ccc([N+](=O)[O-])cc1,–,–,100,–,–,–
Cc1cc2c3c(c1)C1(C(=O)N3C(C)(C)CC2C)C(C#N)=C(N)OC2=C1C(=O)CC(C)(C)C2 (configuration not stated),–,–,–,–,–,–
O=C(Nc1cc(S(=O)(=O)N2CCOCC2)ccc1O)c1ccc(NS(=O)(=O)c2ccc(Cl)s2)cc1,–,–,–,–,–,–
Cc1cc(=O)n2nc(N3CCCC(C(=O)N4CCOCC4)C3)sc2n1 (configuration not stated),–,–,–,-5.5,–,–
CS(=O)(=O)c1ccc(C(=O)Nc2ccc(N3CCOCC3)cc2)c(Cl)c1,–,–,–,–,–,–
COc1ccc2nc(SCC(=O)O)nc(C)c2c1,–,–,–,–,–,–
SMILES,NOD2 RIPK2 PPI,TLR4-MyD88 BLA,ANO1 block,TMEM16A act,TLR9-MyD88 inh,HTR2A ag
O=C(Nc1ncc([N+](=O)[O-])s1)c1ccc2c(c1)OCO2,–,·,100,–,–,–
CCSC1(SCC)N=C(N)C2(C#N)C(c3ccc(F)cc3)C12C#N (configuration not stated),–,–,–,–,–,–
O=S(=O)(Nc1nc2ccccc2nc1Nc1cccc(S(=O)(=O)N2CCCCC2)c1)c1ccccc1,–,–,100,–,–,–
Cc1cc(C)c2nc(Cl)c(C3NC(=O)c4ccccc4N3)cc2c1 (configuration not stated),–,–,–,–,–,–
COc1ccccc1NC(=O)CSc1nnc(-c2ccccn2)o1,–,·,–,–,–,–
Cn1c(Sc2ccccc2Cl)c(C=O)c2ccccc21,–,–,100,–,–,–
Cc1cc2nc3c(=O)[nH]c(=O)[nH]c3nc2c([N+](=O)[O-])c1N,–,–,·,–,–,–
Cc1cc(OCC(=O)Nc2ccncc2)cc(C)c1Br,–,–,–,–,–,–
O=C(NC(Cc1ccccc1)C(=O)N1CCN(S(=O)(=O)c2ccccc2F)CC1)c1ccccc1 (configuration not stated),–,·,·,–,–,–
COc1ccc(C)cc1Nc1n[n+](-c2ccccc2)c(-c2c(Cl)cccc2Cl)s1,·,·,100,·,·,·
C=CCN1C(=O)S/C(=C/c2ccc(Sc3nc4ccccc4[nH]3)o2)C1=O,–,–,100,–,–,–
O=C(Nc1cc(-c2ccccc2)sc1C(=O)O)c1cccc(F)c1,–,·,100,–,–,–
NC(CCCCc1ccccc1)c1cccc2ccccc12 (configuration not stated),·,·,25,·,·,·
CC1=C([N+](=O)[O-])C(c2cccc(Br)c2)C2=C(N1)c1ccccc1C2=O (configuration not stated),–,–,100,–,–,–
COC(=O)c1cccc(NCN2C(=O)c3ccccc3C2=O)c1,–,–,–,–,–,–
Cc1ccc(C(C)C)c(OCC(=O)NCC(c2cccs2)N2CCOCC2)c1 (configuration not stated),–,·,100,–,–,–
c1ccc(-c2ccnc3ncnn23)nc1,–,–,–,–,–,–
COc1cc(NC(=O)COC(=O)CNC(=O)c2cc(C)cc(C)c2)c(C)cc1[N+](=O)[O-],–,–,–,–,–,–
COc1ccc(OC)c(NC(=O)CSc2ccccc2)c1,–,–,–,–,–,–
